Test results reported in PubChem BioAssay AID651636 (Sanford-Burnham Center for Chemical Genomics, 2012).
In all, about 360,000 compounds went through this assay and about 3,000 (0.83%) were called active. This excerpt belongs to a sample that is enriched for actives. Unmarked numbers belong to inactive results. No stated cut-off is given here; in the data, active means inhibition above about 38%; inactive means the rest.

target: G-protein coupled receptor 183 (Homo sapiens) (UniProt P32249); experiment: EBI2 receptor antagonists, beta-arrestin recruitment, primary screen, cell-based, luminescence, 7a,25-OHC stimulation, uHTS (AID 651636); conditions: 7a,25-OHC stimulated, at 5 µM, hits give high values;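 further: enzyme fragment complementation signal reports receptor beta-arrestin coupling in cells; 0% = agonist plus DMSO wells and 100% = wells without agonist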
Sequence (P32249 whole entry, looked up, the tested form may be a part): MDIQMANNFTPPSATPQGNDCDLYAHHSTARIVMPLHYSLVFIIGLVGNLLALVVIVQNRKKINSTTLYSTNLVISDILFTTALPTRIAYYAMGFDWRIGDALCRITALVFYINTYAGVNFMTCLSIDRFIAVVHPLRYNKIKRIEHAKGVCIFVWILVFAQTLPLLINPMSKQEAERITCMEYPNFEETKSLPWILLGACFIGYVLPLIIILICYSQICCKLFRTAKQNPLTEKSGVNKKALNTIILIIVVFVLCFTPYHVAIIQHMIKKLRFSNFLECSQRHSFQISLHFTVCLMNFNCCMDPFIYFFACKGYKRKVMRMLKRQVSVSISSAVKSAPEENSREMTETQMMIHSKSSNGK

| SMILES | inhibition |
| --- | --- |
| Cc1ccc(OCC(=O)N2CCN(S(=O)(=O)c3ccc(Cl)s3)CC2)cc1C | 90% (active) |
| COCCCNc1ccn2nc(-c3ccc(CC(C)C)cc3)cc2n1 | 36.9% |
| O=C(NNc1c2ccccc2nc2ccccc12)c1cc2ccccc2cc1O | 44.6% (active) |
| Cc1cccc(N2CCN(C(=O)/C=C/c3ccco3)CC2)c1C | 33% |
| CCCc1[nH]nc2c1C(c1ccc(Br)s1)C(C#N)=C(N)O2 (stereo not given) | -18.9% |
| CCCCOCCCNC(=O)C[C@@H]1C[C@@]2(C(=O)OC)CCCCC=C2N(CCC2=CCCCC2)C1=O | 3.92% |
| CNC(=O)C1CC(=O)N(c2ccc(OCC(=O)Nc3ccccc3C)cc2)C1 (stereo not given) | 2.34% |
| COC(=O)[C@H](CC(C)C)NC(=O)N1CCCCC1C (stereo not given in full) | -4.31% |
| COc1cc(/C=C(\C#N)C(=O)Nc2ccc3ccccc3c2)c([N+](=O)[O-])cc1OC | 49.6% (active) |
| COc1ccc(CN2C(=O)CN=C2Nc2ccc(C)cc2C)cc1 | -8.98% |
| O=C(NNC1=C(C(=O)C(F)(F)F)CCC1)c1ccncc1 | 8.49% |
| CCCc1nc2ccccc2c(C(=O)OCc2nnc(-c3cc(OC)c(OC)c(OC)c3)o2)c1CC | 51.2% (active) |
| O=C(Nc1ccccc1Cl)/C(Cl)=C(\Cl)S(=O)c1ccccc1 (stereo not given) | 59.7% (active) |
| COc1ccc(C(c2nnnn2C2CCCC2)N2CCN(C/C=C/c3ccccc3)CC2)cc1 (stereo not given) | 54.1% (active) |
| COc1cccc(CNC(=O)C2CCN(S(=O)(=O)c3cccc4cccnc34)CC2)c1 | -6.22% |
| O=C(NCC(O)c1ccc([N+](=O)[O-])cc1)C1CCCCC1 (stereo not given) | 19.3% |
| CC1CCN(S(=O)(=O)c2ccc(NC(=O)C3CC(=O)N(c4ccccc4)C3)cc2)CC1 (stereo not given) | 38% |
| COc1ccc(/C=C(/NC(=O)c2ccccc2)C(=O)Nc2cccc(C(=O)O)c2)cc1 | -12.6% |
| O=C(O)C1C2C=CC(C2)C1C(=O)NCc1ccccc1 (stereo not given) | -5.43% |
| Nc1ccn(CC(=O)N2CCN(c3ccccn3)CC2)c(=O)n1 | -9.67% |
| CCOC(=O)N1CCN(C(=O)C[C@@H]2C[C@@]3(C(=O)OC)CC(C)(C)CC=C3N(Cc3ccco3)C2=O)CC1 | 3.44% |
| CCCCNC(=S)N/N=C1\CCCCc2ccccc21 | 6.96% |
| CCC1NC(=O)c2cccnc2-n2c1nc1ccc(C)cc1c2=O (stereo not given) | -1.36% |

| SMILES | inhibition |
| --- | --- |
| Cc1ccc(NC(=O)C(C)Sc2nnc(C3CC3)n2C2CC2)cc1S(=O)(=O)N1CCOCC1 (stereo not given) | 6.91% |
| O=S(=O)(c1cccc(C(F)(F)F)c1)N1CCN(c2cnccn2)CC1 | -1.02% |
| CN(O)C(=S)c1ccccc1 | 43% (active) |
| O=C(NCc1ccc(Cl)cc1)C(=O)NCC1CCCN1S(=O)(=O)c1cccs1 (stereo not given) | -11.1% |
| O=C1/C(=C\c2ccc(O)cc2)CCC1CNc1ccc(Cl)cc1 (stereo not given) | 20.4% |
| CCN(CC)S(=O)(=O)c1cccc(C(=O)NCC(=O)OCC(=O)NCc2ccccc2)c1 | -10.4% |
| CC(=O)NC(Cc1ccc(F)c(F)c1)C(=O)NC1CCN(C(=O)c2ccc(C)cc2)CC1 (stereo not given) | 1.72% |
| Cc1cc(S(=O)(=O)N2CCOCC2)ccc1OCC(=O)N1CCOCC1 | -8.03% |
| CS(=O)(=O)N1CCc2nc(-c3ccccc3)sc2C1 | 1.2% |
| O=S(=O)(NCCOc1cccc2cccnc12)c1ccc(F)cc1 | 0.785% |
| CC(=O)c1ccc(OCC(O)CN2CCN(S(=O)(=O)c3cccc(Br)c3)CC2)cc1 (stereo not given) | 40.3% |
| O=C(c1cc2ccccc2o1)N1CCN(Cc2ccccc2)CC1 | 65.2% (active) |
| CCc1ccc[n+](-c2nc([O-])sc2C=O)c1 | 7.04% |
| Cc1c(Br)c([N+](=O)[O-])nn1CC(=O)N1CCN(Cc2ccccc2)CC1 | -9.97% |
| O=C(COc1ccc(Cl)cc1)NCCSc1ccccc1 | 26.9% |
| O=C(NCc1ccc(Cl)cc1)C1CCN(S(=O)(=O)c2cccs2)CC1 | 53% (active) |
| Cc1ccccc1N1CCN(C(=O)c2cccnc2)CC1 | -10.5% |
| O=C(c1ccccc1Oc1ccccc1)N1CCN(c2ccc(F)cc2)CC1 | 7.76% |
| Fc1ccccc1/C=N/Nc1cc(N2CCCCC2)ncn1 | 53.8% (active) |
| COc1ccc(N(CCC(=O)NCCc2ccccc2)S(=O)(=O)c2ccc(C)cc2C)cc1 | 9.4% |
| COc1ccc(-c2cc(C3CCN(c4ncccc4[N+](=O)[O-])CC3)[nH]n2)cc1 | 37.5% (active) |
| O=C(CNC(=O)c1ccccc1Br)NCCSc1ccc(Br)cc1 | 22% |
| Cc1ccc(-n2ncc3c(=O)n(-c4ccc(C)c(C)c4)c(-c4ccco4)nc32)cc1 | 51.2% (active) |

| SMILES | inhibition |
| --- | --- |
| O=C(/C=C/c1ccc(Cl)cc1)N1CCN(c2ccccc2[N+](=O)[O-])CC1 | 93.1% (active) |
| COC(=O)[C@]12CCCCC=C1N(Cc1ccc3c(c1)OCO3)C(=O)[C@H](CC(=O)N1CCOCC1)C2 | 6.39% |
| Cc1c(Br)ccc(NC(=O)COc2ccccc2C(N)=O)c1C | -2.44% |
| CCCC(C(=O)N1CCOCC1)N1C(=O)C2C3C=CC(C3)C2C1=O (stereo not given) | -18.5% |
| CC(NC(=S)NC1CCCCC1)C(c1ccccc1)N1CCOCC1 (stereo not given) | -1.91% |
| COc1ccccc1-c1cc2nc(NCc3cccc(Cl)c3)ccn2n1 | 4.55% |
| CCc1nc2c(OCc3ccc(Cl)cc3Cl)cccn2c1N(C)C(=O)C(C)C | 36.4% |
| O=C(NCCC1CCCCN1S(=O)(=O)c1ccc(Cl)cc1)C(=O)NCc1ccco1 (stereo not given) | 2.6% |
| O=C(NCCS(=O)(=O)N1CCN(c2ccccc2)CC1)c1cc(=O)c2ccccc2o1 | 5.68% |
| Cc1ccc(O/C=C2\OC(=O)c3ccccc32)cc1 | 55.5% (active) |
| COc1ccc(N(CC(=O)Nc2cc(OC)ccc2OC)S(=O)(=O)c2c(C)noc2C)cc1 | 65.5% (active) |
| CN1C[C@@H](CO)O[C@@H](n2cnc3c(N4CCN(CCO)CC4)ncnc32)C1 | 5.76% |
| CCOc1ccc(S(=O)(=O)Nc2ccncc2)c(C)c1C | -5.77% |
| OC[C@@H]1CN(C2CCCC2)C[C@H](n2cnc3c(NC4CCC4)ncnc32)O1 | -9.08% |
| CCNc1nc(NC(C)C)nc(OCCOC(=O)c2ccccc2)n1 | -0.581% |
| COc1cccc(NC(=O)Cn2c3ccc(F)cc3c3nc4n(c(=O)c32)CCS4)c1 | 80.8% (active) |
| CN(C)C(=O)c1cccc(-c2cnc3c(NC=O)cc(-c4ccc(F)cc4)cn23)c1 | 8.37% |
| Cc1ccc(-c2nn(-c3ccccc3)cc2C(=O)Nc2cccc(S(=O)(=O)N3CCOCC3)c2)cc1 | 27.6% |
| CS(=O)(=O)N(CC(=O)N1CCN(c2ccc(F)cc2)CC1)C1CCCCC1 | -6.78% |
| NC(=O)C1(N2CCCCC2)CCN(C2CC(=O)N(Cc3ccc(N4CCCC4=O)cc3)C2=O)CC1 (stereo not given) | -18.3% |
| CCN(Cc1ccncc1)C(=O)c1cccc(S(=O)(=O)N2CCOCC2)c1 | -5.08% |
| C=C1CCN([C@@H](Cc2ccccc2)C(=O)N2CCOCC2)S(=O)(=O)c2ccccc21 | 5.72% |
| O=c1[nH]c(CN2CCN(S(=O)(=O)c3ccc4c(c3)OCCO4)CC2)nc2sc3c(c12)CCCC3 | 38.3% (active) |

| SMILES | inhibition |
| --- | --- |
| CN(C)C(CNC(=O)Cc1ccc([N+](=O)[O-])cc1)c1ccccc1 (stereo not given) | -5.83% |
| Cc1ccc(NC(=O)C2CCC(C(C)(C)C)CC2)cc1S(=O)(=O)N1CCOCC1 (stereo not given) | -1.74% |
| CCOC(=O)N1CCN(S(=O)(=O)c2ccc(Br)cc2)CC1 | 8.56% |
| Cc1cs/c(=N\N=C\c2ccc(O)cc2)n1Cc1ccco1 | 50.6% (active) |
| CCOc1ccc(C(C)=O)cc1COC(=O)CNC(=O)c1cccs1 | 4.34% |
| CCOc1ccc(/C=C/C(=O)N(CC)CC(=O)NCc2cccs2)cc1OC | 2.03% |
| COc1ccc([C@H]2CC(=O)C=C(c3ccc(CO)cc3)C2)cc1 | 29.6% |
| O=C1C=C(c2cccc(Br)c2)C[C@@H](c2ccc(F)cc2)C1 | 36.7% |
| Cc1ccc(S(=O)(=O)N2CCN(C(=O)COC(=O)c3c(C)cc(C)cc3C)CC2)c(C)c1 | 3.87% |
| COc1ccccc1C(=O)Nc1ccc(OCC(=O)N2CCCCC2)cc1 | -5.13% |
| O=[N+]([O-])c1c(NCCO)cc(Sc2nc3ccccc3s2)c2nonc12 | 51.4% (active) |
| C/C(=N\NC(=O)C1(C)CC1(Br)Br)c1ccc(C)cc1C (stereo not given) | 4.16% |
| CCOc1ccc(C(=O)N(Cc2ccc(N(C)C)cc2)C2CCS(=O)(=O)C2)cc1 (stereo not given) | 7.56% |
| COCCCN(C(=O)Cn1ncc2c(=O)oc3ccc(C)cc3c21)C(C)c1ccncc1 (stereo not given) | -3.25% |
| O=C(NCCS(=O)(=O)N1CCN(c2ccc(F)cc2)CC1)c1ccc2c(c1)OCO2 | 5.18% |
| CC(=O)NCCc1ccc(S(=O)(=O)N(C)C2CCS(=O)(=O)C2)cc1 (stereo not given) | -2.21% |
| c1ccc(CCn2nnnc2CN2CCN(C3CCCC3)CC2)cc1 | -2.13% |
| O=C(NCCc1ccccc1Cl)C1CCC(=O)N(CCCc2ccccc2)C1 (stereo not given) | 8.34% |
| COc1ccc2c(c1)c1nc3n(c(=O)c1n2CC(=O)Nc1ccccc1)CCS3 | 8.84% |
| Cc1ccc(CSCCNC(=O)CN(c2ccc(F)cc2)S(C)(=O)=O)cc1 | 59% (active) |
| CC1(C)NC(=O)N(CC(=O)Nc2ccc(-c3ccccc3)cc2)C1=O | -7.07% |
